Assay results from PubChem BioAssay.
Values without a mark were called inactive. Active and inactive are the calls of the source.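 How the source made its calls, unless noted: active means mean inhibition over 43.08%, the solvent-only control mean plus 3 SD; inactive means the rest.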

Legend:
[1] = biological target: Nuclear receptor coactivator 3 (Homo sapiens) (UniProt Q9Y6Q9); assay: NCOA3 GAL4-fusion reporter inhibition – cell-based, luminescence, quadruplicate, confirmation (AID 588792); settings: HEK293 GAL4-SRC3 luciferase reporter, at 3.6 µM, active compounds read high;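 further: 0% = DMSO treated cells and 100% = gossypol at 36 µM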
Sequence of Nuclear receptor coactivator 3 (Homo sapiens) (Q9Y6Q9 whole entry, looked up, the tested form may be a part): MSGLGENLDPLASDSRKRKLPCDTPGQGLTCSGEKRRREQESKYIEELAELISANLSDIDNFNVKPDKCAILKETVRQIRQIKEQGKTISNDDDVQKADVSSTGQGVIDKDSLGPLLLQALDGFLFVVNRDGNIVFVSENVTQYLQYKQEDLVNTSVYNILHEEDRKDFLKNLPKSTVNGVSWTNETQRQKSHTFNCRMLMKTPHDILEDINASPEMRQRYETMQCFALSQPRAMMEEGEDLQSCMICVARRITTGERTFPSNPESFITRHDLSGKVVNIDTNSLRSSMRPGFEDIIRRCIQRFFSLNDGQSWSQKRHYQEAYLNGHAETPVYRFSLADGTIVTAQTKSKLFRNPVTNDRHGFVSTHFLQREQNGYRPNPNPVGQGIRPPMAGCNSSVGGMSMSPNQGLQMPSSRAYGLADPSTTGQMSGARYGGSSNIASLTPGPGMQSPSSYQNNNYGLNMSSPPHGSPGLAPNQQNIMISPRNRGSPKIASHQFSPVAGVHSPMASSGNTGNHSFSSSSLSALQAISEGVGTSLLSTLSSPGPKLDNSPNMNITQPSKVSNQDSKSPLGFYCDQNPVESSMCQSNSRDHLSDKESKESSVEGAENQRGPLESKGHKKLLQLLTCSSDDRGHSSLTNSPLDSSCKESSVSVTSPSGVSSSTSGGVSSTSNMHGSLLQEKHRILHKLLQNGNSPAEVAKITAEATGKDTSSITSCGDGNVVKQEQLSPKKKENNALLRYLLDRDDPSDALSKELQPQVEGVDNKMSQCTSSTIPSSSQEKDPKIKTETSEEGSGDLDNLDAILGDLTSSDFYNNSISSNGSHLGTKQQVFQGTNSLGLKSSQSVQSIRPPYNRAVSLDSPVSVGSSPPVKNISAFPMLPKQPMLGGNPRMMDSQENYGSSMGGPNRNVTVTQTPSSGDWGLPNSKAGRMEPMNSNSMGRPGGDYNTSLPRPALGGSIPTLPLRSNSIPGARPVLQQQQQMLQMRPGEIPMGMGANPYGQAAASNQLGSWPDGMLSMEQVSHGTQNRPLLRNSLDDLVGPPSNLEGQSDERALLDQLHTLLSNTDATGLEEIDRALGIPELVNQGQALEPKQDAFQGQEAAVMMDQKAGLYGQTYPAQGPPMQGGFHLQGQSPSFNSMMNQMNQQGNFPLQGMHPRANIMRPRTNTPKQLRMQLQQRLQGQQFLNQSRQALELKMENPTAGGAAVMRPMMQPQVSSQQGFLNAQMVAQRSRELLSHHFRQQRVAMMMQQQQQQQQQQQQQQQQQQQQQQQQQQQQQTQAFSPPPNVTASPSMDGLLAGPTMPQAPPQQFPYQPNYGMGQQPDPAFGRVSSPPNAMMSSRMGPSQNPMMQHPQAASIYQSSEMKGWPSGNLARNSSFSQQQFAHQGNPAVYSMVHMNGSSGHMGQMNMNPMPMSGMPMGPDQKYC

[2] = tested on: transactivating tegument protein VP16 (Human herpesvirus 1), Gal4-VP16 luciferase reporter; assay: repression of VP16-driven luciferase reporter – cell-based, luminescence, high throughput, counter-screen for SRC3 inhibitor project (AID 588794; in the data active means inhibition above about 30%); settings: mammalian cells, at 3.6 µM, active compounds read high

Row | SMILES | inhibition [1] | inhibition [2]
1 | CCOC(=O)c1c(NC(=O)COc2cccc3c2CCN(C)C3=O)sc2c1CCC2 | -1.43% | 10.2%
2 | CCn1c(Cc2ccccc2)nnc1SCC(=O)Nc1ccc(N2CCOCC2)c(Cl)c1 | -0.44% | -2.29%
3 | CC(=O)Nc1nc(C)c(-c2csc(Nc3cccc([N+](=O)[O-])c3)n2)s1 | 7.09% | -11.4%
4 | Cc1cccc(C2(c3cccc(C)c3)CC2C(=O)Nc2ccc([N+](=O)[O-])cc2O)c1 (stereo unspecified) | 7.2% | 8.99%
5 | CN1CCN(S(=O)(=O)c2ccc(Sc3nnnn3-c3ccccc3)c([N+](=O)[O-])c2)CC1 | 24.5% | 2.52%
6 | C/C(=N\NC(=O)c1c(C)nc2ccccn12)c1ccc(O)cc1O | 52.7% (active) | 55.2% (active)
7 | O=C(c1ccc(Cl)cc1)C(Cn1cncn1)C(Sc1ccccc1)c1ccccc1 (stereo unspecified) | 14.8% | 20.1%
8 | COc1cc2[nH]c3c(Cl)ncnc3c2cc1OC | 32.2% | 16.2%
9 | Cc1nc2cc(F)ccc2n1C1CCN(S(=O)(=O)c2ccccc2)CC1 | 14.1% | 15.3%
10 | O=C(Nc1ncc(Cc2ccc(C(F)(F)F)cc2)s1)c1ccc(-c2cccc([N+](=O)[O-])c2)o1 | 0.3% | 44.4% (active)
11 | CC(=O)/C=C/c1ccc2ccccc2n1 | -15.9% | 18.8%
12 | Cc1cccc(Nc2ncnc(N)c2[N+](=O)[O-])n1 | 24.9% | 4.32%
13 | CCN(CC)CCCNc1nc2cc(OC)c(OC)cc2c2nc(-c3cccnc3)nn12 | -30.7% | 39.4% (active)
14 | Brc1ccc(N=Nc2ccc3ccccc3n2)cc1 | 51.2% (active) | 33.7% (active)
15 | Cc1ccc(S(=O)(=O)C(C#N)c2nc3ccccc3nc2N2CCN(C)CC2)cc1 (stereo unspecified) | 19.1% | -2.04%
16 | Cc1cc(NC2CCCCC2)nc(NCc2ccccc2)n1 | 18.8% | 28.1%
17 | CCCCC(O)(CCCC)C(=O)NN(C(=O)OCC)c1ccccc1 | 11.9% | 14.8%
18 | C/C(=N\NC(=O)C1COc2ccccc2O1)c1ccccn1 (stereo unspecified) | -12.8% | 19.6%
19 | COc1cc(C(F)(F)F)c(C(=O)N(C)Cc2cc(Cl)cc(Cl)c2)cn1 | -10.3% | -2.09%
20 | COc1ccc(-c2cc(C(=O)N(C)Cc3ccc(OC)c(OC)c3OC)c3ccccc3n2)cc1OC | 8.88% | 6.51%
21 | CC(C)COc1ccc(C(=O)Nc2sc3c(c2C(=O)O)CC(C)(C)OC3)cc1 | 45.4% (active) | 68.5% (active)
22 | COc1cccc(-c2csc3ncnc(Sc4nnnn4C)c23)c1 | 5.54% | 21.9%
23 | COc1cccc(-c2c(C(=O)N/N=C/c3ccncc3)nnn2-c2nonc2N)c1 | 3.64% | 12.9%
24 | CCOC(=O)CC/C(C)=N\N=C1\SC(CC(=O)O)C(=O)N1c1ccccc1 (stereo unspecified) | 0.21% | -4.68%
25 | CCc1ccc(CN(C)C(=O)c2cc(COc3cccc4cnccc34)on2)cc1 | 18.4% | 33.7% (active)
26 | O=C(Nc1ccc(Oc2cccnc2)nc1)c1ccc(C(F)(F)F)cc1 | 17.2% | 37.1% (active)
27 | CC1CCc2c(sc(NC(=O)c3ccco3)c2C(=O)O)C1 (stereo unspecified) | 18.1% | 36.3% (active)
28 | CCCCCc1ccc(OCCOCCn2c[n+](C)c3ccccc32)c(CCCCC)c1 | 25.3% | 36.4% (active)
